Data: PubChem BioAssay AID743258 (The Scripps Research Institute Molecular Screening Center, 2014)
In all, about 3,300 compounds went through this assay and about 100 (3%) were called active. Only a sample is shown. Values without a mark were called inactive. No stated cut-off is given here; in the data, active means inhibition above about 9.5%; inactive means the rest.

Target: 1-phosphatidylinositol 4,5-bisphosphate phosphodiesterase gamma-1 (Homo sapiens) (UniProt P19174)
Assay: PLC-gamma1 enzyme inhibitors, counter-screen for PLC-beta3 inhibitor project, biochemical, fluorescence (AID 743258)
Settings: purified PLC-gamma1, fluorogenic substrate, at 12.3 µM, stronger effect = higher value

Sequence of 1-phosphatidylinositol 4,5-bisphosphate phosphodiesterase gamma-1 (Homo sapiens) (P19174 whole entry, looked up): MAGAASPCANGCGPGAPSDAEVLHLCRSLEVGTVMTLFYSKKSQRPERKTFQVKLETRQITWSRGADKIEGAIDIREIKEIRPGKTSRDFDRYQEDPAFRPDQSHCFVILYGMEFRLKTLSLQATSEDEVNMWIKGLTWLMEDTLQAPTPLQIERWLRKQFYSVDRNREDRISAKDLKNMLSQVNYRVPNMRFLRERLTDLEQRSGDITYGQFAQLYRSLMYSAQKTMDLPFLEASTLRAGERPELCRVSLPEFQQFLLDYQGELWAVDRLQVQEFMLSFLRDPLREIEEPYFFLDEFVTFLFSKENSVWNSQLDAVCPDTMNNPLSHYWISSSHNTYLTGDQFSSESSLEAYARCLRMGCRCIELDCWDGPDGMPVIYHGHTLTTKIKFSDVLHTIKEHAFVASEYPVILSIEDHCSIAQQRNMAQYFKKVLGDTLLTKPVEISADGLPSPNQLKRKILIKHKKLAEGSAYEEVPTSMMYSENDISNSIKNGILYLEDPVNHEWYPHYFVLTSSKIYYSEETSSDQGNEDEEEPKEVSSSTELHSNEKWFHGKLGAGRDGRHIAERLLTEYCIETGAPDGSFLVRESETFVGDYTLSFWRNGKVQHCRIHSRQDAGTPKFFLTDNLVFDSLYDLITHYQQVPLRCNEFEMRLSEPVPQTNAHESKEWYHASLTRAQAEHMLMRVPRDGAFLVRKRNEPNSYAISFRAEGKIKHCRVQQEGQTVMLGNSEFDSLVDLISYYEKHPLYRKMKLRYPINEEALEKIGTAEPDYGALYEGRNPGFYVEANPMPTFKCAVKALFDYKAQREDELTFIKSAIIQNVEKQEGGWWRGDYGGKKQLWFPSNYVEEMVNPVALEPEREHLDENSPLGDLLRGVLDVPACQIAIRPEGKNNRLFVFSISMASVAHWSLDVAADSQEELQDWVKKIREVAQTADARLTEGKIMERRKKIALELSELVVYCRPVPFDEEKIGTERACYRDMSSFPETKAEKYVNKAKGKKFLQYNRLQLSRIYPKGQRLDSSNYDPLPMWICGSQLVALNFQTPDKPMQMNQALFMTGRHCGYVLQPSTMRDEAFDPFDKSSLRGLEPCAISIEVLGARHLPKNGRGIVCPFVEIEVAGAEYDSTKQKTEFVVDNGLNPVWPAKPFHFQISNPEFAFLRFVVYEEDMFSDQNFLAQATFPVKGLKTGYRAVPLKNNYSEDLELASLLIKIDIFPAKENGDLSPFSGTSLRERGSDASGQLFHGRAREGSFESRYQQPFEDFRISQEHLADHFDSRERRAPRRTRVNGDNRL

Structure (SMILES) | inhibition
O=C(C[C@H]1C(=O)N(c2ccc(F)c(F)c2)C[C@@H]1Cc1ccccc1)Nc1ccccc1 | 2.94%
CCn1c(SCC(C)=O)nc2sc3c(c2c1=O)CCCC3 | -3.1%
Cc1ccc(C23CC4CC(CC(C(=O)NCC(=O)O)(C4)C2)C3)cc1 | 9.94% (active)
COc1ccc(-c2ccc(CN3C(CC(C)C)C(=O)N(Cc4cn(CC5CCCCC5)nn4)CCS3(=O)=O)cc2)cc1 (stereo not drawn) | 0.15%
CN(C(=O)c1cccc(NC(=O)Cc2cccc([N+](=O)[O-])c2)c1)C1CCCCC1 | -5.4%
FC(F)(F)c1cnc(Oc2ccccc2-c2nnc(-c3ccc(Cl)cc3)o2)c(Cl)c1 | -5.48%
N#Cc1c(NC(=O)C2CCCO2)sc2c1CCCCC2 (stereo not drawn) | -9.66%
S=c1[nH]nc(-c2cccnc2)n1/N=C/C(Cl)=C\c1ccccc1 | -4.71%
O=C(C1CCCO1)N1CCN(C(=S)Nc2cccc(Cl)c2)CC1 (stereo not drawn) | -5.73%
COCc1cc(C(C)=O)ccc1OC | -2.07%
O=C(NCc1cccnc1)c1cc(C2CCCCN2C(=O)CCc2ccccc2)on1 (stereo not drawn) | -6.35%
N#C[C@]1(S(=O)(=O)c2ccccc2)C[C@@H]2ON=C(c3cccc(Br)c3)[C@@H]2C1 | -2.59%
C=CCOc1ccccc1/C=N/NC(=O)Cc1ccccc1 | -8.16%
CCC1S/C(=N/N=C/c2ccco2)NC1=O (stereo not drawn) | -2.12%
O=C(Nc1cccc([N+](=O)[O-])c1)Nn1cnnc1 | 0.91%
O=C(NCCCN1CCCCC1)C1CC(=O)N(CCc2ccccc2)C1 (stereo not drawn) | 0.03%
CCOc1ccc(OCC)c(NC(=O)CSc2nnc(Cn3cnc4ccccc43)n2C)c1 | -2.36%
COC(=O)C[C@@H]1CC[C@@H]2[C@H](COc3ccc(NC(=O)c4cccc(F)c4)cc3C(=O)N2C)O1 | 6.24%
CS(=O)(=O)N(Cc1ccc(Cl)cc1)c1ccc(C(=O)NCCSCc2ccco2)cc1 | 0.35%
O=S1(=O)c2ccc(Br)cc2OC[C@H](Cc2ccccc2)N1Cc1cn(Cc2ccccc2)nn1 | 1.8%
Cc1nc(-c2ccc(F)cc2)c(CC(=O)N2CCN(S(=O)(=O)c3ccc(F)cc3)CC2)s1 | -5.79%
C=CCN(c1ccc(Cl)cc1)S(=O)(=O)c1cccc(C(=O)OCC(=O)N(C)C)c1 | -6.25%
CC1(C(=O)NCc2ccccc2)CSCC(=O)N1CCCN1CCOCC1 (stereo not drawn) | -9.79%
COC(=O)N(C)C[C@@H]1OCc2cnnn2CCCC(=O)N([C@@H](C)CO)C[C@@H]1C | -7.63%
COc1ccc(NC(=O)c2ccc(OC)cc2)cc1 | -6.63%
O=C(CSc1ccccc1)Nc1cccc(S(=O)(=O)N2CCOCC2)c1 | 3.57%
CCOc1ccccc1NC(=O)CCN1CCN(S(=O)(=O)c2ccc(OC)cc2)CC1 | -1.14%

Structure (SMILES) | inhibition
O=[N+]([O-])c1cc(C(F)(F)F)ccc1NN=C1CCCC1 | 8.96%
Clc1ccc(C2[C@H]3CN(CC4CCCCC4)[C@H](c4ccccc4)C34CC2(c2cccnc2)C4)cn1 (stereo partly drawn) | -4.79%
O=C1/C(=C\c2ccsc2)NC(=S)N1c1ccccc1 | -7.04%
Nc1nc(NCC(=O)O)nc(N2CCCCCC2)c1[N+](=O)[O-] | 0.65%
Cc1ccc(Cn2ccc(NC(=O)C3C4CCC(C4)C3C(=O)O)n2)cc1 (stereo not drawn) | 6.33%
Cc1c(C#N)c2ncn(CC#N)c(=O)c2n1-c1ccccc1 | -8.35%
CN(CC(=O)Nc1ccccc1Cl)C(=O)COc1cccc2c1OC(C)(C)C2 | 3.1%
CC(C)Cn1cnc2c1c(=O)n(CC(O)c1ccccc1)c(=O)n2CC(C)C (stereo not drawn) | -3.61%
O=C1NC2(CCCCC2)N=C1c1ccccc1 | -5.81%
C=CCOc1ccc(Cl)cc1CNCCCN1CCOCC1 | 2.7%
COc1ccc(/C=C2\N=C3CCCN3C2=O)cc1 | -0.94%
COc1ccc(S(=O)(=O)N2CCC(C(=O)OCC(=O)c3ccccc3)CC2)cc1[N+](=O)[O-] | 8.79%
O=S(=O)(c1ccc(F)cc1)N1CCN(C(=S)NC2CCCC2)CC1 | -7.54%
CCOc1ccccc1C1CC(c2cccc(NS(C)(=O)=O)c2)=NN1C(=O)c1ccccc1 (stereo not drawn) | -6.72%
Cc1cc2nc(SCCN3CCOCC3)[nH]c2cc1C | -0.23%
Cc1nc2ccc(NC(=O)c3cccc(S(=O)(=O)N4CCOCC4)c3)cc2s1 | -12.2%
CCC1CCCCN1C(=O)CSc1nc(C)cc(C)n1 (stereo not drawn) | -6.45%
Cc1cc(NC(=O)c2ccc(F)cc2)ccc1NC(=O)c1ccco1 | -0.11%
CNC(=O)n1ccc(C(=O)N2CCCCC2)n1 | -7.1%
CC(C)CCSc1ncnc2c1oc1nc3c(cc12)COC(C)(C)C3 | -6.65%
C=CCSC(CC)(CC)C(N)=O | 2%
Nn1cnnc1N/N=C/c1cc([N+](=O)[O-])c(Cl)cc1Cl | -3.65%
COc1ccc(CCNC(=O)COC(=O)Cc2ccccc2F)cc1 | -5.86%
Cc1cc(NC(=O)CN2C(=O)NC(CC(C)C)C2=O)no1 (stereo not drawn) | -4.65%
COc1ccc(C(CNC(=O)c2cc(S(=O)(=O)Nc3cccc(C)c3)ccc2C)N2CCCC2)cc1 (stereo not drawn) | -5.37%
CCc1c(C)n([O-])c2c([n+]1=O)CCCCC2 | -5.96%
